Our source for the growth values is PubChem BioAssay (NCI).

This is part of a sample that, as a whole, favours compounds with a hit. Of some 83,000 tested, about 20% had one in any assay.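 Each cell line was grown in a 96-well plate and treated with one concentration of compound for 48 hours. Values below 10 were considered active.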 Values without a mark were called inactive. Calls of active or inactive are those of the source.

Some test systems named below: OVCAR-5 ovarian; OVCAR-4 ovarian; SK-OV-3 ovarian; IGROV1 ovarian; OVCAR-3 ovarian; HS 578T breast; NCI/ADR-RES ovarian; T-47D breast; BT-549 breast; MDA-MB-435 melanoma; SW-620 colon; HCT-116 colon; HCC-2998 colon; KM12 colon; MCF7 breast; OVCAR-8 ovarian.
Common to all, as to assay: NCI-60 one-dose screen, 48 h (100 = growth as untreated, 0 = no growth, -100 = all killed)
What all share (conditions): 10 µM unless noted

As for `Cc1nn(-c2ccc(Br)cc2)c2nc3c(nc12)C(=O)C(=O)c1ccccc1-3`, the growth was 100% with OVCAR-5 ovarian; 88.3% in the assay on OVCAR-4 ovarian; 93.6% with SK-OV-3 ovarian; 81.9% with IGROV1 ovarian; 101% with OVCAR-3 ovarian; 105% with HS 578T breast. The growth in the assay on NCI/ADR-RES ovarian was 86.4%; in the assay with T-47D breast, 91.2%; with BT-549 breast, 94.7%; in the assay on MDA-MB-435 melanoma, 110%; with SW-620 colon it was 93.5%; in the assay on HCT-116 colon, 86.3%. For the same molecule, the growth was 93% in the assay with HCC-2998 colon and 103% in the assay with KM12 colon.

With `Cc1nn(-c2ccc(Cl)cc2)c2nc3c(nc12)C(=O)C(=O)c1ccccc1-3`, the growth in the assay with OVCAR-5 ovarian is 95.9%; in the assay with OVCAR-4 ovarian, 48.4%; in the assay on SK-OV-3 ovarian it was 93.8%; with IGROV1 ovarian it was 59.1%; in the assay on OVCAR-3 ovarian, 2.92% (active); in the assay on HS 578T breast, 61.3%. Further, the growth with T-47D breast is 67.6%; with BT-549 breast it was 92.1%; in the assay with MDA-MB-435 melanoma, 97.7%; with SW-620 colon, 67.2%; in the assay with MCF7 breast, 49.7%; in the assay on HCT-116 colon it was 80.2%. In addition, the growth in the assay with HCC-2998 colon is 66.6%; with KM12 colon, 61.9%.

For `COC(=O)[C@]1(C(C)C)N[C@H](c2cn(-c3ccccc3)nc2-c2ccccc2)[C@@H]2C(=O)N(c3ccc(Cl)cc3)C(=O)[C@@H]21`, the growth is 101% in the assay with OVCAR-5 ovarian; 117% with OVCAR-4 ovarian; 92.7% with SK-OV-3 ovarian; 89.1% with OVCAR-3 ovarian; 117% with HS 578T breast; 90.3% in the assay with NCI/ADR-RES ovarian. In addition, the growth in the assay on T-47D breast was 93.6%; with BT-549 breast it was 86.7%; in the assay on MDA-MB-435 melanoma, 105%; in the assay with SW-620 colon, 99.4%; with MCF7 breast, 96.6%; in the assay on HCT-116 colon, 89.8%. Moreover, the growth in the assay on HCC-2998 colon was 109%; with KM12 colon, 95.3%.

Turning to `O=C1Cc2cc(CCN3CCN(CCOCCO)CC3)c(Cl)cc2N1Cc1ccc(-c2ccccc2-c2nn[nH]n2)cc1`, the growth in the assay on OVCAR-5 ovarian is 96.6%; in the assay on OVCAR-4 ovarian, 89.6%; in the assay on SK-OV-3 ovarian it was 93.8%; in the assay on OVCAR-3 ovarian it was 94.5%; in the assay with HS 578T breast, 85%; in the assay with NCI/ADR-RES ovarian it was 90.6%. In addition, the growth with T-47D breast was 101%; in the assay with BT-549 breast it was 87.3%; with MDA-MB-435 melanoma, 92.8%; in the assay with SW-620 colon, 95.9%; in the assay with MCF7 breast it was 87.1%; with HCT-116 colon, 87.8%. Besides, the growth in the assay with HCC-2998 colon was 88.5%; in the assay with KM12 colon, 85.2%.

Turning to `c1ccc(Nc2nnc(-c3cc(-c4cccnc4)n(-c4ccccc4)n3)s2)cc1`, the growth is 59.9% in the assay with OVCAR-8 ovarian; 105% in the assay with OVCAR-5 ovarian; 109% with SK-OV-3 ovarian; 108% in the assay with IGROV1 ovarian; 106% in the assay with OVCAR-3 ovarian; 119% in the assay with HS 578T breast. The growth in the assay on NCI/ADR-RES ovarian is 62.4%; in the assay on T-47D breast, 51.3%; in the assay with BT-549 breast it was 85.8%; with MDA-MB-435 melanoma it was 80.7%; with SW-620 colon, 97.1%; in the assay with MCF7 breast, 95.7%. Further, the growth in the assay with HCT-116 colon was 76.8%; in the assay on HCC-2998 colon, 72.5%; with KM12 colon, 60.3%.

With `c1ccc2cc(C[n+]3ccn(CCCCCCCn4cc[n+](Cc5ccc6ccccc6c5)c4)c3)ccc2c1`, the growth was 48.2% in the assay on OVCAR-5 ovarian; 37.3% with OVCAR-4 ovarian; 36.1% with SK-OV-3 ovarian; 27.5% in the assay with IGROV1 ovarian; 44.4% in the assay on OVCAR-3 ovarian; 61.5% with HS 578T breast. The growth in the assay with NCI/ADR-RES ovarian is 99.7%; in the assay with T-47D breast it was 23.4%; in the assay on BT-549 breast, 16.7%; in the assay with MDA-MB-435 melanoma, 32.7%; in the assay with SW-620 colon it was 74.2%; with MCF7 breast it was 35.1%. The growth in the assay with HCT-116 colon is 32.7%; with HCC-2998 colon, 49.3%; in the assay with KM12 colon, 28.7%.

Turning to `O=C1Cc2cc(CCn3cncn3)c(Cl)cc2N1`, the growth with OVCAR-5 ovarian was 87.4%; with OVCAR-4 ovarian, 86.8%; with SK-OV-3 ovarian, 79.3%; in the assay with IGROV1 ovarian it was 84.7%; in the assay with OVCAR-3 ovarian it was 71.7%; in the assay on HS 578T breast it was 28.6%. Also, the growth in the assay with NCI/ADR-RES ovarian was 52.9%; in the assay with T-47D breast it was 99.1%; with BT-549 breast it was 68%; in the assay on MDA-MB-435 melanoma, 34.4%; with SW-620 colon it was 54.2%; with MCF7 breast, 29%. The values for the growth with HCT-116 colon, with HCC-2998 colon and in the assay on KM12 colon were 79%, 75.1% and 36%, respectively.

For the molecule `COc1ccc(OC)c(/C=C/c2nc(=S)n(-c3ccc(Cl)cc3)[nH]2)c1`, the growth in the assay on OVCAR-5 ovarian was 116%; with OVCAR-4 ovarian, 91.6%; in the assay on SK-OV-3 ovarian, 73.5%; in the assay with OVCAR-3 ovarian, 29.4%; in the assay on HS 578T breast it was 98.7%; in the assay with T-47D breast, 72.5%. Moreover, the growth with BT-549 breast was 67.2%; in the assay on MDA-MB-435 melanoma it was -10.3% (active); with SW-620 colon it was 50.4%; in the assay on MCF7 breast, 32%; in the assay on HCT-116 colon it was 29.6%; in the assay with HCC-2998 colon it was 45.6%. Moreover, in the assay with KM12 colon, the growth was 40.9%.

In the case of `CCCCCCCC/C=C/CCCCCCCC1=NC(C)(C)CN1CC(C)O` (stereo unspecified), the growth with OVCAR-5 ovarian was 83.8%; in the assay with OVCAR-4 ovarian, 61.7%; with SK-OV-3 ovarian it was 88.5%; with IGROV1 ovarian it was -15.1% (active); with OVCAR-3 ovarian it was 31%; in the assay on HS 578T breast, 3.01% (active). Moreover, the growth was 73.4% in the assay on NCI/ADR-RES ovarian; 28.6% in the assay on T-47D breast; 86.7% in the assay with BT-549 breast; 6% (active) with MDA-MB-435 melanoma; 6.69% (active) in the assay with SW-620 colon; -85% (active) with HCT-116 colon. The values for the growth with HCC-2998 colon and in the assay on KM12 colon were 0.965% (active) and 6.06% (active), respectively.

On to `O=Nc1ccc(O)c(=O)cc1`, for which the growth in the assay with OVCAR-8 ovarian is 43.8%; in the assay on OVCAR-5 ovarian it was 68.1%; in the assay on SK-OV-3 ovarian, 108%; in the assay with IGROV1 ovarian it was 18.7%; in the assay on HS 578T breast it was 107%; in the assay on NCI/ADR-RES ovarian, 38%. In addition, the growth was 18.5% in the assay with T-47D breast; 32.5% in the assay on BT-549 breast; 32% with MDA-MB-435 melanoma; -43% (active) with SW-620 colon; 20.9% in the assay with MCF7 breast; 2.12% (active) in the assay with HCT-116 colon. For the same molecule, the growth with HCC-2998 colon was 97.8%.

As to `CCSc1nnc2n(Cc3ccccc3)c(=O)c3c(C)c(C(N)=O)sc3n12`, the growth with OVCAR-5 ovarian is 94.3%; in the assay on OVCAR-4 ovarian, 99.5%; in the assay with SK-OV-3 ovarian, 88.5%; in the assay on IGROV1 ovarian, 101%; in the assay with OVCAR-3 ovarian, 119%; in the assay on HS 578T breast, 101%. The growth in the assay on NCI/ADR-RES ovarian is 97.1%; in the assay with T-47D breast, 99.8%; in the assay on BT-549 breast, 88.9%; in the assay on MDA-MB-435 melanoma it was 105%; with SW-620 colon it was 109%; with MCF7 breast, 96.8%. In addition, the growth with HCT-116 colon is 100%; in the assay with HCC-2998 colon it was 101%; in the assay on KM12 colon, 105%.
